# Assay results from paper PMC7155171, “Probing the Open Global Health Chemical Diversity Library for Multistage-Active Starting Points for Next-Generation Antimalarials” (ACS Infectious Diseases, 2020).
# Like-named read-outs stand apart in the source and are kept apart here. In all, about 68,000 compounds were measured (“% viability”: median about 1.1, lowest 2% from about 0.96 on). Many of the other results were omitted from the sample, so the lowest values are more common in it than they were. The numbers are fractions of the control, whatever unit the source prints.
# System: P. falciparum (NF54) stage V gametocytes
# Set-up: Mature stage V gametocyte viability, MitoTracker Red CMXRos high-content imaging
# Settings: primary screen, n=2, fraction of DMSO control, 72 h, 2 µM, inhibitor
Structure (SMILES),% viability,% viability (Stg V Gam primary screen: Inhibition % (2uM) (n=2))
Cc1cc(=O)n2nc(C3CCN(C(=O)c4ccccn4)CC3)cc2[nH]1 [DDD01057174],1.036%,
CCc1ccc(C(C)NC(=O)CCC2=NC(=C3N=CN=N3)NO2)cc1 (stereo not shown) [DDD01068289],1.032%,
Cc1[nH]n(C2CCCCC2)c2nc(C(C)(C)CN3CCOCC3)nc1-2 [DDD01254749],1.099%,
Cc1nsc(N2CCCN(CC(=O)N(C)C3CC3)CC2)n1 [DDD01066804],1.153%,
COc1cccc(Cn2nc(C)c3c(NC(=O)C(C)OC)[nH]nc32)c1 (stereo not shown) [DDD01063202],1.059%,
CCc1c(C)nn2c(=O)cc(C3CCN(C(=O)C4CC4)C3)[nH]c12 (stereo not shown) [DDD01057056],1.097%,
Cc1[nH]c2cc(C3CCN(Cc4cccc(F)c4F)C3)nn2c(=O)c1C (stereo not shown) [DDD01270135],0.8996%,
CCc1nn2c(N)c(C#N)nnc2c1-c1ccc(OC)cc1 [DDD01035159],1.1%,
COc1cc(F)ccc1-c1nc2c(C3CC3)[nH]n(C)c-2n1 [DDD01248843],1.111%,
COCCC(=O)N1Cc2[nH]c3c(C)c(-c4cccs4)nn3c(=O)c2C1 [DDD01056578],1.121%,
COc1ccc(-c2c(C(C)C)nn3c(N)c(C#N)nnc23)cc1 [DDD01035184],0.9469%,
CCc1c(C)[nH]c2cc(C3CCN(Cc4cccnc4)C3)nn2c1=O (stereo not shown) [DDD01060570],1.145%,
CCC(=O)Nc1[nH]nc2c1c(C)nn2Cc1cccc(OC)c1 [DDD01063148],1.182%,
CCn1[nH]cc2nc(-c3cc4c(cc3OC)OCO4)nc1-2 [DDD01244413],1.126%,
CSc1cccc(NC(=O)Nc2c(O)c3ccccc3oc2=O)c1 [DDD01037688],1.182%,
CCc1c(C)[nH]c2cc(C3CCN(CCc4ccccc4)C3)nn2c1=O (stereo not shown) [DDD01060567],1.041%,
CCc1c(C)nn2c(=O)cc(C3CCN(C(=O)c4ccn(C)n4)C3)[nH]c12 (stereo not shown) [DDD01056907],1.06%,
CCc1c(C)[nH]c2cc(C3CCN(Cc4ccc(F)cc4)C3)nn2c1=O (stereo not shown) [DDD01060568],1.103%,
CCc1ccc(NC(=O)Nc2c(O)c3ccccc3oc2=O)cc1 [DDD01037337],1.219%,
Cc1ncsc1C(=O)N1CCCCC1c1cc2[nH]c(C)c(C)c(=O)n2n1 (stereo not shown) [DDD01059037],1.19%,

Structure (SMILES),% viability,% viability (Stg V Gam primary screen: Inhibition % (2uM) (n=2))
Cc1cccc(C2N3CCC4(CC3)c3[nH]c5ccccc5c3CCN24)n1 (stereo not shown) [DDD01058402],1.009%,
Cc1[nH]n(-c2ccccc2)c2nc(C(C)(C)CN3CCN(C)CC3)nc1-2 [DDD01252143],1.131%,
COCCC(=O)N1CCC(c2cc(=O)n(C)[nH]2)C1 (stereo not shown) [DDD01060470],1.179%,
CCc1c(C)[nH]c2cc(C3CCN(Cc4ccccc4F)C3)nn2c1=O (stereo not shown) [DDD01270117],0.9474%,
CCc1cc(=O)n2nc(C3CCN(C(=O)c4cccnc4)CC3)cc2[nH]1 [DDD01057176],1.192%,
CCc1cc(=O)n2nc(C3CCN(C(=O)c4ccccn4)CC3)cc2[nH]1 [DDD01057364],1.067%,
O=C(CNC(=O)N1CCc2c([nH]c3ccc(Cl)cc23)C1)N1CCOCC1 [DDD01035668],1.056%,
Clc1cccc(-c2cccc(N3CCC(NC4CCOCC4)CC3)c2)c1 [DDD01252000],1.106%,
COc1cccc(F)c1-c1nc2c(C3CC3)[nH]n(C)c-2n1 [DDD01246655],1.144%,
Cc1[nH]n(C2CCS(=O)(=O)C2)c(=O)c1Cc1ccccc1 (stereo not shown) [DDD01026976],1.15%,
CN(CCCc1ccccc1)C(=O)CCC1=NC(=C2N=CN=N2)NO1 [DDD01062165],0.9845%,
CCc1c(C)[nH]c2cc(C3CCN(Cc4cccc(F)c4)C3)nn2c1=O (stereo not shown) [DDD01060569],1.163%,
Cc1[nH]c2cc(C3CCN(Cc4ccccc4F)C3)nn2c(=O)c1C (stereo not shown) [DDD01060615],0.9944%,
CCc1c(C)nn2c(=O)cc(C3CCN(C(=O)c4cnn(C)c4)C3)[nH]c12 (stereo not shown) [DDD01056908],1.149%,
COCC(=O)Nc1[nH]nc2c1c(C)nn2Cc1cccc(OC)c1 [DDD01063147],1.204%,
CCn1[nH]cc2nc(-c3ccc(OC)c(COC)c3)nc1-2 [DDD01253750],1.204%,
COc1cc2c(cc1-c1nc3c[nH]n(C(C)C(C)C)c-3n1)OCO2 (stereo not shown) [DDD01255421],1.199%,
Cc1ccccc1CN(C)C(=O)CCC1=NC(=C2N=CN=N2)NO1 [DDD01062116],1.259%,
Cc1[nH]n(C2CCCC2)c2nc(C(C)(C)CN3CCN(C)CC3)nc1-2 [DDD01248613],1.14%,
Cc1[nH]n(-c2ccc(F)cc2)c2nnc(N)c1-2 [DDD01065623],1.104%,

Structure (SMILES),% viability,% viability (Stg V Gam primary screen: Inhibition % (2uM) (n=2))
COc1cccc(C2=NN=CC2=C2NC(CN3CCCC3)=NO2)c1 [DDD01247208],1.119%,
COc1cc(OC)c(-c2nc3c(C4CC4)[nH]n(C)c-3n2)cc1OC [DDD01244474],0.9472%,
COc1ccc(-c2c(C)nn3c(N)c(C#N)nnc23)cc1 [DDD01035158],1.096%,
COc1ccc(F)cc1-c1nc2c(C3CC3)[nH]n(C)c-2n1 [DDD01250494],1.074%,
CCc1cc(=O)n2nc(C3CCN(C(=O)c4ccncc4)CC3)cc2[nH]1 [DDD01057177],1.239%,
Cc1ncc(CN2CCc3c([nH]c4cc(C5CC5)nn4c3=O)C2)n1C [DDD01058398],1.038%,
Cc1[nH]n(C2CCS(=O)(=O)C2)c(=O)c1Cc1ccc(Br)cc1 (stereo not shown) [DDD01026979],1.197%,
Fc1cccc(C2=NN=CC2=C2NC(CN3CCOCC3)=NO2)c1 [DDD01244908],1.1236%,
Cc1nc(N2CCCC2)ncc1-c1cc(=O)n2ncnc2[nH]1 [DDD01038581],1.014%,
Cc1nc(O)cc(CCNC(=O)CC[C@@H]2CCCN3CCCC[C@H]23)n1 [DDD01256003],1.201%,
Cc1nnsc1C(=O)N1CCCCC1c1cc2[nH]c(C)c(C)c(=O)n2n1 (stereo not shown) [DDD01059036],1.123%,
CCc1c(C)nn2c(=O)cc(C3CCN(C(=O)c4ccccn4)C3)[nH]c12 (stereo not shown) [DDD01056906],1.115%,
CCC(CO)N(Cc1cccnc1)C(=O)c1ccc(C(F)(F)F)nc1O (stereo not shown) [DDD01253913],1.193%,
COc1cccc(CN(C)CC2=Nc3ccccc3S(=O)(=O)N2)c1 [DDD01073248],,1.218%
COCCCC(=O)N1CC(=O)Nc2cc(Br)ccc21 [DDD01075689],1.221%,
CCCn1ncc(-c2nc3c[nH]n(CC)c-3n2)c1C [DDD01252709],1.088%,
Cc1ncc(CN2CCc3[nH]c4cc(C(C)(C)C)nn4c(=O)c3C2)n1C [DDD01058400],1.122%,
Cc1cc(=O)n(-c2ccc3nnc(C)n3n2)[nH]1 [DDD01038570],1.151%,
